The source of these data is PubChem BioAssay (NCI).

Test systems include SK-MEL-2 melanoma; SN12C renal; UO-31 renal; TK-10 renal; ACHN renal; CAKI-1 renal; A498 renal; CCRF-CEM leukemia; MOLT-4 leukemia; SR leukemia; RPMI-8226 leukemia; OVCAR-8 ovarian; OVCAR-4 ovarian; SK-OV-3 ovarian; IGROV1 ovarian; OVCAR-3 ovarian; HS 578T breast; OVCAR-5 ovarian; NCI/ADR-RES ovarian; EKVX NSCLC.
Assay in all cases: NCI-60 one-dose screen, 48 h (100 = growth as untreated, 0 = no growth, -100 = all killed)
Common to all, as to conditions: 10 µM unless noted

This is part of a sample that, as a whole, favours compounds with a hit. Of some 83,000 tested, about 20% had one in any assay.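 Results are percent growth after 48 hours of single-concentration exposure. 100 means growth as in untreated cells, lower positive values show inhibition; negative values down to -100 show cell death.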 A number with no mark means an inactive call. Active and inactive are the calls of the source. How the source made its calls: active means growth percent below 10; inactive means the rest.

For `CS(=O)(=O)c1ccc(-n2nc(-c3ccc(Br)cc3)c3ccccc3c2=O)cc1`, the growth is 107% in the assay on SK-MEL-2 melanoma; 102% in the assay on SN12C renal; 67.9% with UO-31 renal; 105% with TK-10 renal; 95.9% in the assay on ACHN renal; 98.7% in the assay on CAKI-1 renal. The growth with A498 renal was 81.3%; with CCRF-CEM leukemia it was 97.1%; in the assay with MOLT-4 leukemia, 94%; with SR leukemia, 110%; in the assay with RPMI-8226 leukemia it was 99.8%; with OVCAR-8 ovarian, 100%. Besides, the growth in the assay on OVCAR-4 ovarian is 97.8%; with SK-OV-3 ovarian, 94.3%; in the assay on IGROV1 ovarian it was 109%; with OVCAR-3 ovarian, 102%; in the assay with HS 578T breast it was 100%.
For the compound `NC(=O)c1cc(Cl)ccc1NC(=O)/C=C/c1ccccc1`, the growth is 57.7% in the assay on SK-MEL-2 melanoma; 49% with SN12C renal; 41.3% in the assay on UO-31 renal; 45.1% in the assay on TK-10 renal; 59.8% in the assay with ACHN renal; 56.5% in the assay with CAKI-1 renal. Also, the growth with A498 renal is 54.1%; with CCRF-CEM leukemia, 3.8% (active); in the assay on SR leukemia, -34.1% (active); in the assay on RPMI-8226 leukemia, 12.8%; with OVCAR-8 ovarian, 51.2%; in the assay with OVCAR-5 ovarian, 54.6%. The growth in the assay on OVCAR-4 ovarian was 40.7%; in the assay on SK-OV-3 ovarian, 3.73% (active); in the assay on IGROV1 ovarian, 88.6%; with OVCAR-3 ovarian, -30.3% (active); in the assay on NCI/ADR-RES ovarian it was 10.8%.
With `CCN(CC)S(=O)(=O)c1ccc(OC)c(NC(=O)c2[nH]c(C)c3c2CCCCC3=O)c1`, the growth is 55.3% in the assay with SK-MEL-2 melanoma; 42% in the assay on SN12C renal; 14.4% with UO-31 renal; 13.5% in the assay with TK-10 renal; 31.1% with ACHN renal; 15.1% with CAKI-1 renal. For the same compound, the growth in the assay with A498 renal is 15.1%; in the assay with CCRF-CEM leukemia, 55.7%; with MOLT-4 leukemia, 64.9%; with SR leukemia it was 43.4%; with RPMI-8226 leukemia, 16.7%; with OVCAR-8 ovarian, 41.1%. In addition, the growth in the assay on OVCAR-5 ovarian is 54.1%; with OVCAR-4 ovarian, 49.5%; with SK-OV-3 ovarian, 20.4%; in the assay on IGROV1 ovarian, 24.8%; in the assay with OVCAR-3 ovarian, 39%; in the assay with HS 578T breast, 16.4%.
As for `C#CCOc1ccc2ncnc(Nc3cccc(CNC(=O)CCl)c3)c2c1`, the growth in the assay with SK-MEL-2 melanoma is 49.6% [8.25 µM]; with SN12C renal, 30.3% [8.25 µM]; with UO-31 renal, 39.8% [8.25 µM]; in the assay with TK-10 renal, 38% [8.25 µM]; in the assay with ACHN renal it was 37.8% [8.25 µM]; in the assay with CAKI-1 renal it was 39.6% [8.25 µM]. The growth in the assay with A498 renal was -1.38% [8.25 µM] (active); in the assay on CCRF-CEM leukemia, 14.4% [8.25 µM]; with SR leukemia it was 25.1% [8.25 µM]; in the assay on RPMI-8226 leukemia it was 37.7% [8.25 µM]; with OVCAR-8 ovarian it was 38.8% [8.25 µM]; in the assay with OVCAR-5 ovarian it was 65.9% [8.25 µM]. Besides, the growth with OVCAR-4 ovarian was 27.2% [8.25 µM]; in the assay with SK-OV-3 ovarian, 48.1% [8.25 µM]; with IGROV1 ovarian it was -5.04% [8.25 µM] (active); in the assay on OVCAR-3 ovarian, 29.3% [8.25 µM]; in the assay on NCI/ADR-RES ovarian it was 90.3% [8.25 µM].
As to `O=C1/C(=C/c2ccc(OCCCOc3ccc(Cl)cc3)cc2)N=C2SCCCN12`, the growth is 98.4% in the assay on SK-MEL-2 melanoma; 47.6% with EKVX NSCLC; 70.9% in the assay with UO-31 renal; 71.6% in the assay with CAKI-1 renal; 96.5% in the assay on A498 renal; 69.5% in the assay on CCRF-CEM leukemia. The growth was 62.1% with MOLT-4 leukemia; 67.5% in the assay with SR leukemia; 45.6% in the assay on RPMI-8226 leukemia; 65.9% in the assay on OVCAR-8 ovarian; 102% in the assay on OVCAR-5 ovarian; 49.2% with OVCAR-4 ovarian. Also, the growth in the assay on SK-OV-3 ovarian is 105%; in the assay with IGROV1 ovarian, 97.8%; in the assay with OVCAR-3 ovarian, 71.3%; in the assay with HS 578T breast, 107%; with NCI/ADR-RES ovarian it was 67.4%.
For `COC(=O)c1ccc2oc(NC(=O)c3ccc(Nc4ccc([N+](=O)[O-])cc4C)c([N+](=O)[O-])c3)nc2c1`, the growth in the assay on SK-MEL-2 melanoma is 101%; in the assay on SN12C renal, 97.2%; in the assay with UO-31 renal, 90.7%; in the assay on TK-10 renal it was 100%; with ACHN renal, 104%; in the assay on CAKI-1 renal, 89.5%. Further, the growth in the assay with A498 renal is 108%; with CCRF-CEM leukemia, 107%; in the assay with MOLT-4 leukemia, 105%; in the assay on SR leukemia, 111%; with RPMI-8226 leukemia it was 108%; in the assay with OVCAR-8 ovarian it was 104%. Also, the growth was 109% with OVCAR-5 ovarian; 100% with OVCAR-4 ovarian; 102% in the assay with SK-OV-3 ovarian; 104% with IGROV1 ovarian; 105% in the assay with OVCAR-3 ovarian; 93.2% in the assay with HS 578T breast. Further, the growth in the assay on NCI/ADR-RES ovarian was 106%.
Take `COc1cc(-c2nc3ccccc3[nH]2)ccc1OCC(=O)N=Nc1c(O)[nH]c2ccc(Cl)cc12`: the growth was -47.4% (active) in the assay with SK-MEL-2 melanoma; -73.4% (active) in the assay with SN12C renal; 104% with UO-31 renal; -7.25% (active) in the assay on TK-10 renal; 31.4% in the assay on ACHN renal; -66.4% (active) in the assay with CAKI-1 renal. For the same compound, the growth is 81.8% in the assay with A498 renal; -46.7% (active) with CCRF-CEM leukemia; -45.1% (active) in the assay with MOLT-4 leukemia; -26.4% (active) in the assay on SR leukemia; -39.4% (active) in the assay with RPMI-8226 leukemia; -70.4% (active) in the assay on OVCAR-8 ovarian. For the same compound, the growth in the assay on OVCAR-5 ovarian was -26.4% (active); in the assay on OVCAR-4 ovarian, -92.6% (active); in the assay with SK-OV-3 ovarian it was -13.3% (active); in the assay on IGROV1 ovarian, -53.1% (active); in the assay on OVCAR-3 ovarian, -97.7% (active); with HS 578T breast, -60% (active). In addition, the growth with NCI/ADR-RES ovarian is 89.7%.
As for `CCOc1cc2c(cc1OCC)C(c1cc(OC)c(O)cc1Cl)NCC2` (stereo unspecified), the growth in the assay on SK-MEL-2 melanoma is 113%; in the assay on SN12C renal, 96.7%; in the assay with UO-31 renal, 70.1%; with TK-10 renal it was 88.2%; in the assay with ACHN renal it was 94.6%; in the assay on CAKI-1 renal it was 115%. Besides, the growth was 93.7% in the assay with A498 renal; 108% in the assay with CCRF-CEM leukemia; 112% in the assay with MOLT-4 leukemia; 98.7% in the assay on SR leukemia; 94% in the assay with RPMI-8226 leukemia; 90.8% with OVCAR-8 ovarian. Further, the growth with OVCAR-4 ovarian is 89.2%; in the assay with SK-OV-3 ovarian, 103%; with IGROV1 ovarian it was 90.5%; with OVCAR-3 ovarian, 98.6%; in the assay with HS 578T breast it was 106%.
